# Screening results (PubChem BioAssay)
# BioA inh = inhibitors of Mycobacterium tuberculosis BioA enzyme; purified M. tuberculosis BioA enzyme, plate reader; inhibition, % at 9.99 µM; actives 0.096% (n = 360,000); in the data active = inhibition above about 40%
# GDH-TPI counter = GDH-TPI coupled enzyme inhibition counter-screen | GDH-TPI coupled enzyme counterscreen, NADH absorbance | inhibition, % at 4.8 µM | actives 1.2% (n = 360,000) | AID 588335; in the data active = inhibition above about 30%
# BH1578 lux ind = inducers of Vibrio cholerae quorum light production without autoinducers; V. cholerae BH1578 lux reporter, luminescence, 6 h; activation, % at 18.7 µM; actives 0.16% (n = 350,000); AID 588436; in the data active = activation mostly above about 9.7%, no sharp cut-off
# Mtb FBA inh = inhibitors of M. tuberculosis fructose-bisphosphate aldolase | inhibition, % at 1 µM | AID 588726 | purified M. tuberculosis FBA, fluorescence read-out | actives 2.3% (n = 360,000); in the data active = inhibition above about 27%
# Target sequence (P9WQA3 whole entry, looked up): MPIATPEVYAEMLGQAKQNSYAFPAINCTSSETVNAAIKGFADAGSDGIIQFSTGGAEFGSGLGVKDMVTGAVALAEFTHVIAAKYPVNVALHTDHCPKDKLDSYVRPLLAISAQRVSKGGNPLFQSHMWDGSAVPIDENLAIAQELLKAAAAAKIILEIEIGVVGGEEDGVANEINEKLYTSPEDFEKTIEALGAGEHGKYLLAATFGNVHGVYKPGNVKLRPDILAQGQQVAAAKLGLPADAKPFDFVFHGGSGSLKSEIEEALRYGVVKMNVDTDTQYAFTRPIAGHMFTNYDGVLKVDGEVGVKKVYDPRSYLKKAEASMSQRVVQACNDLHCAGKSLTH
# Numbers stand for hits; n = inactive; x = no result shown; + = active, no number. Hits are enriched below; roughly 3% of the tested compounds scored in any of these assays.
SMILES,BioA inh,GDH-TPI counter,BH1578 lux ind,Mtb FBA inh
C[C@@H]1CN([C@@H](C)CO)C(=O)c2cc(C#CC(C)(C)O)cnc2O[C@@H]1CN(C)C(=O)C1CCCCC1,n,x,x,x
C[C@H]1CN([C@@H](C)CO)S(=O)(=O)c2ccc(C#CC3CCCCC3)cc2O[C@@H]1CN(C)C,n,x,x,x
C[C@@H]1CN([C@@H](C)CO)C(=O)c2cccc(NC(=O)Nc3ccccc3)c2O[C@@H]1CN(C)S(=O)(=O)c1ccc(Cl)cc1,n,x,x,x
CC(=O)Nc1ccc2c(CSc3nncs3)cc(=O)oc2c1,n,n,n,n
CNc1cnc(-c2ccc(C(=O)N3CCOCC3)cc2)cn1,n,n,n,+
CC(=O)NC[C@@H]1[C@@H](c2ccc(-c3ccccc3F)cc2)[C@@H](CO)N1C(C)=O,n,x,x,x
CN1Cc2c(N3CCOCC3)nc3sc(C(=O)c4ccccc4)c(N)c3c2CC1(C)C,x,n,n,n
COc1ccc(CN2CCN(c3cc(C)nc4c5c(C)cc(C)nc5nn34)CC2)cc1F,n,n,n,125
N#Cc1ccc(C=NN2CCCCCC2)cc1,x,41,n,n
C[C@H](CO)N1C[C@H](C)[C@@H](CN(C)C(=O)Nc2ccc(C(F)(F)F)cc2)Oc2ccc(NS(=O)(=O)c3cccs3)cc2CC1=O,n,x,x,x
CCOC(=O)CCc1c(C)c2ccc(O)cc2oc1=O,n,n,n,+
Cc1noc(C)c1NC(=O)N(C)C[C@H]1OCCCC[C@@H](C)Oc2ccc(N(C)C)cc2C(=O)N([C@@H](C)CO)C[C@H]1C,n,x,x,x
Cc1ccc(/C=N/NC(=O)c2ccco2)cc1,n,n,n,n
CCOC(=O)Nc1ccc2c(C)cc(=O)oc2c1,n,n,n,199
CC(C)c1cn(CC[C@H]2CC[C@H](NS(=O)(=O)c3ccccc3)[C@H](CO)O2)nn1,n,x,x,x
Nc1nc(NCCCN2CCOCC2)nc(NCc2ccccc2)c1[N+](=O)[O-],n,49.7,n,n
CCCCOc1ccc(C(=O)N/C(=C/C=C/c2ccccc2)C(=O)NC)cc1,x,33,n,n
O=C(O)COc1ccc(/C=N/NC(=O)/C(=C/C=C/c2ccccc2)NC(=O)c2ccccc2)cc1,n,55,n,n
CCOC(=O)N1CCN(c2c(-c3ccc(C)cc3)c(=O)c2=O)CC1,n,34.3,n,n
COP(=O)(OC)c1nc(-c2cccc3ccccc23)oc1N1CCOCC1,x,n,n,+
COc1ccccc1[C@H]1C(c2cccc(Cl)c2)=NN(c2ccccc2)[C@@H]1CO,n,n,n,46.3
COCCn1c(-c2ccc(NC(C)=O)cc2)nc2c1c(=O)[nH]c(=O)n2CC(C)C,n,n,n,126.1
Cc1ccc(NC(=O)c2ccc(Br)o2)c([N+](=O)[O-])c1,n,n,n,n
CC(=O)Oc1cc(OC(C)=O)c2c(C)cc(=O)oc2c1,n,n,n,+
COc1cccc(C(=O)Nc2ccc3c(C)cc(=O)oc3c2)c1,n,n,n,n
SMILES,BioA inh,GDH-TPI counter,BH1578 lux ind,Mtb FBA inh
OC[C@@H]1[C@H](c2ccc(C#Cc3ccccc3)cc2)[C@H]2CN(CC3CCOCC3)CCCCN12,n,x,x,x
Cc1ccsc1C(=O)OCC(=O)c1cc(C)n(C)c1C,n,n,n,114
COc1cccc(S(=O)(=O)N[C@H]2C=C[C@@H](CC(=O)NCc3ccccc3)O[C@H]2CO)c1,n,x,x,x
O=C1N/C(=N/N=C/c2ccc(O)cc2)SC1Cc1ccccc1 (configuration not stated),n,62,n,n
COc1ccc2cc(C(=O)C3CCCN(C(=O)c4cncs4)C3)ccc2c1 (configuration not stated),n,n,n,152.5
O=C(O)c1ccc(N/N=C/c2ccc(-c3cc(Cl)ccc3Cl)o2)cc1,n,n,n,n
C[C@@H]1CN([C@@H](C)CO)C(=O)Cc2cc(NC(=O)CCN3CCOCC3)ccc2O[C@H]1CN(C)Cc1ccccc1,n,x,x,x
COC(=O)C1=CN(Cc2ccc(OC)c(OC)c2)C=C(C(=O)OC)C1c1cccc(F)c1,n,n,n,123.3
